Laboratory results taken from PubChem BioAssay (EPA / NIEHS).
Active and inactive are the calls of the source. How the source made its calls: active means hit-call score of the fitted dose curve at least 0.9, where 1 is the maximum; inactive means score below 0.9.

read-out: Macrophage colony-stimulating factor (MCSF), CSF1 (gene 1435); assay: BSK_LPS_MCSF: BioMAP Diversity Plus: LPS Assay for Macrophage colony-stimulating factor (MCSF) Biomarker Activity (AID 2283083); conditions: primary human HUVEC with PBMC; actives raise or lower the signal
Method in brief: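 Bidirectional fit versus DMSO of ELISA-measured M-CSF in co-cultured human umbilical vein endothelial cells and PBMC, sampled 24 h after dosing.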

Tumor necrosis factor (Homo sapiens), sequence (P01375 whole entry, looked up): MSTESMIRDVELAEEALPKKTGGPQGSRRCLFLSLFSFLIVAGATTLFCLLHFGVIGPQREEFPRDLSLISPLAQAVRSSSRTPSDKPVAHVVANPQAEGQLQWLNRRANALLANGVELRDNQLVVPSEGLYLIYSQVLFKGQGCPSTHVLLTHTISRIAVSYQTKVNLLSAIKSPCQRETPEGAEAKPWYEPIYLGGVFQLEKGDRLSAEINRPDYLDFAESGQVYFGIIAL

Structure (SMILES)	outcome	AC50
O=C=NCCCCCCN=C=O	inactive	
c1ccc2ccccc2c1	inactive	
O=CCCCC=O		37.3 µM (active)
COc1cc(C(=O)NC2CCN(C)CC2)ccc1Nc1ncc2c(n1)N(C1CCCC1)CC(F)(F)C(=O)N2C		14 µM (active)
O=C1c2ccccc2C(=O)N1CCc1noc(-c2ccc(CN3CCCCCC3)s2)n1	inactive	
CCCC(=O)OCCC(C)C	inactive	
Clc1cc(Cl)c2c(c1)N=C1CCCCCN1C2	inactive	
CC(C)(c1cc(Br)c(O)c(Br)c1)c1cc(Br)c(O)c(Br)c1		23.5 µM (active)
CCCOC(=O)c1cc(O)c(O)c(O)c1	inactive	
O=C(OCCCCCCOC(=O)c1ccccc1)c1ccccc1	inactive	
CC(C)(C)c1cc(/C=C2\SC(N)=NC2=O)cc(C(C)(C)C)c1O		16 µM (active)
CCO[Si](CCCNC(N)=O)(OCC)OCC	inactive	
O=C(O)Cn1c(=O)n(Cc2ccc(Br)cc2F)c(=O)c2ccc(Cl)cc21	inactive	
COc1ccc2cc(S(=O)(=O)N[C@H](CC(=O)N[C@H](Cc3ccc(CN4[C@H](C)CCC[C@@H]4C)cc3)C(=O)N(C)C(C)C)c3ccc4c(c3)OCO4)ccc2c1		19.1 µM (active)
CC(C)(C)c1csc(-c2cc3cc(OCc4ccccc4CC(=O)O)ccc3o2)n1		27.2 µM (active)
Cc1ccc(C(C)C)cc1	inactive	
O=C(O)c1ccccc1C(=O)OCc1ccccc1	inactive	
CCCCCCCC[Si](OCC)(OCC)OCC	inactive	
CCN(Cc1cccnc1)C(=O)c1cccc(Cl)c1[C@]1(C)C(=O)N(Cc2ccc(OC)cc2OC)c2ccc(Cl)cc21		6.54 µM (active)
O=C(O)c1ccccc1-n1cc(C(=O)O)c(=O)c2cc(Nc3c(F)cc(F)cc3Cl)c(Cl)cc21	inactive	
Cc1cc2c(cc1C(F)(F)F)N(C(=O)Nc1ccc(Oc3cccnc3C)nc1)CC2		26.8 µM (active)
CCCCOC(=O)CC(CC(=O)OCCCC)(OC(C)=O)C(=O)OCCCC	inactive	

read-out: Tissue Factor, F3 (gene 2152); assay: BSK_LPS_TissueFactor: BioMAP Diversity Plus: LPS Assay for Tissue Factor Biomarker Activity (AID 2283084); conditions: primary human HUVEC with PBMC; actives raise or lower the signal
Method in brief: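 Read-out: CD142 ELISA, 24 h. System: LPS-driven human endothelial/PBMC co-culture. Analysis: up- or down-signal fitted against DMSO.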

Structure (SMILES)	outcome	AC50
Cc1cccc2ccccc12	inactive	
Cc1cc(F)ccc1-c1cc(N2CC[C@@H](O)[C@H]2CO)ncc1N(C)C(=O)C(C)(C)c1cc(C(F)(F)F)cc(C(F)(F)F)c1		12.9 µM (active)
CO[C@H]1/C=C/O[C@@]2(C)Oc3c(C)c(O)c4c(O)c(c(/C=N/N5CCN(C)CC5)c(O)c4c3C2=O)NC(=O)/C(C)=C\C=C\[C@H](C)[C@H](O)[C@@H](C)[C@@H](O)[C@@H](C)[C@H](OC(C)=O)[C@@H]1C	inactive	
C[C@]12CC[C@@H]3c4ccc(O)cc4CC[C@H]3[C@@H]1CCC2=O	inactive	
Oc1ccc2ccccc2c1	inactive	
CCCCCCCCOC(=O)c1cc(O)c(O)c(O)c1		32.4 µM (active)
Cc1occc1C(=O)Nc1ccc(C(=O)N2CCC(F)(F)/C(=C\C(=O)N3CCC(N4CCCCC4)CC3)c3ccccc32)cc1	inactive	
Cc1oc2c(NC(=O)c3c(Cl)cccc3Cl)cccc2c1C(C)(C)O		4.5 µM (active)
O=CCCCC=O	inactive	
COc1cc(C(=O)NC2CCN(C)CC2)ccc1Nc1ncc2c(n1)N(C1CCCC1)CC(F)(F)C(=O)N2C		12.1 µM (active)
O=C1c2ccccc2C(=O)N1CCc1noc(-c2ccc(CN3CCCCCC3)s2)n1	inactive	
CCCC(=O)OCCC(C)C	inactive	
CC(C)(c1cc(Br)c(O)c(Br)c1)c1cc(Br)c(O)c(Br)c1		30.1 µM (active)
CCCOC(=O)c1cc(O)c(O)c(O)c1	inactive	
CCO[Si](CCCNC(N)=O)(OCC)OCC	inactive	
CC(C)(C)c1csc(-c2cc3cc(OCc4ccccc4CC(=O)O)ccc3o2)n1	inactive	
O=C(O)c1ccccc1C(=O)OCc1ccccc1	inactive	
Cc1cc2c(cc1C(F)(F)F)N(C(=O)Nc1ccc(Oc3cccnc3C)nc1)CC2	inactive	
CCCCOC(=O)CC(CC(=O)OCCCC)(OC(C)=O)C(=O)OCCCC	inactive	

read-out: Tumor necrosis factor (Homo sapiens) (UniProt P01375); assay: BSK_LPS_TNFa: BioMAP Diversity Plus: LPS Assay for Tumour Necrosis Factor alpha (TNFa) Biomarker Activity (AID 2283085); conditions: primary human HUVEC with PBMC; actives raise or lower the signal;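 on AC50: TNFa protein level quantified by ELISA in the co-culture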
Method in brief: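 Read-out is ELISA of TNFa in primary human endothelial cell–PBMC co-cultures at 24 h after compound. Activity in either direction was fitted against DMSO.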

Structure (SMILES)	AC50	outcome
O=C(O)Cc1cc(I)c(Oc2ccc(O)c(I)c2)c(I)c1	13 µM (active)	
Cc1cccc2ccccc12		inactive
O=c1c(-c2ccc(O)cc2)coc2cc(O)cc(O)c12	15.8 µM (active)	
CC/C(=C(/CC)c1ccc(O)cc1)c1ccc(O)cc1	32.3 µM (active)	
Cc1cc(F)ccc1-c1cc(N2CC[C@@H](O)[C@H]2CO)ncc1N(C)C(=O)C(C)(C)c1cc(C(F)(F)F)cc(C(F)(F)F)c1	10.7 µM (active)	
O=C1O[C@H]([C@@H](O)CO)C(O)=C1O		inactive
CO[C@H]1/C=C/O[C@@]2(C)Oc3c(C)c(O)c4c(O)c(c(/C=N/N5CCN(C)CC5)c(O)c4c3C2=O)NC(=O)/C(C)=C\C=C\[C@H](C)[C@H](O)[C@@H](C)[C@@H](O)[C@@H](C)[C@H](OC(C)=O)[C@@H]1C		inactive
C[C@]12CC[C@@H]3c4ccc(O)cc4CC[C@H]3[C@@H]1CCC2=O		inactive
Oc1ccc2ccccc2c1		inactive
c1ccc(C[n+]2cccc3ccccc32)cc1		inactive
CCCCCCCCCCCO		inactive
O=C(Nc1ccc(Cl)cc1)Nc1ccc(Cl)c(Cl)c1	3.23 µM (active)	
CCCCCCCCOC(=O)c1cc(O)c(O)c(O)c1	32.3 µM (active)	
CN1C(=O)N(c2ccccc2Br)Cc2cnc(Nc3ccc4c(c3)OCC(CO)O4)nc21 (centres undefined)	3.14 µM (active)	
Cc1occc1C(=O)Nc1ccc(C(=O)N2CCC(F)(F)/C(=C\C(=O)N3CCC(N4CCCCC4)CC3)c3ccccc32)cc1		inactive
Cc1oc2c(NC(=O)c3c(Cl)cccc3Cl)cccc2c1C(C)(C)O		inactive
O=C=NCCCCCCN=C=O		inactive
c1ccc2ccccc2c1		inactive
O=CCCCC=O	32.7 µM (active)	

Structure (SMILES)	AC50	outcome
COc1cc(C(=O)NC2CCN(C)CC2)ccc1Nc1ncc2c(n1)N(C1CCCC1)CC(F)(F)C(=O)N2C	15.1 µM (active)	
O=C1c2ccccc2C(=O)N1CCc1noc(-c2ccc(CN3CCCCCC3)s2)n1		inactive
CCCC(=O)OCCC(C)C		inactive
Clc1cc(Cl)c2c(c1)N=C1CCCCCN1C2		inactive
CC(C)(c1cc(Br)c(O)c(Br)c1)c1cc(Br)c(O)c(Br)c1	19.1 µM (active)	
CCCOC(=O)c1cc(O)c(O)c(O)c1		inactive
O=C(OCCCCCCOC(=O)c1ccccc1)c1ccccc1	4.86 µM (active)	
CC(C)(C)c1cc(/C=C2\SC(N)=NC2=O)cc(C(C)(C)C)c1O	11.7 µM (active)	
CCO[Si](CCCNC(N)=O)(OCC)OCC		inactive
O=C(O)Cn1c(=O)n(Cc2ccc(Br)cc2F)c(=O)c2ccc(Cl)cc21	1.07 µM (active)	
COc1ccc2cc(S(=O)(=O)N[C@H](CC(=O)N[C@H](Cc3ccc(CN4[C@H](C)CCC[C@@H]4C)cc3)C(=O)N(C)C(C)C)c3ccc4c(c3)OCO4)ccc2c1	33.6 µM (active)	
CC(C)(C)c1csc(-c2cc3cc(OCc4ccccc4CC(=O)O)ccc3o2)n1	17.7 µM (active)	
Cc1ccc(C(C)C)cc1		inactive
O=C(O)c1ccccc1C(=O)OCc1ccccc1		inactive
CCCCCCCC[Si](OCC)(OCC)OCC		inactive
CCN(Cc1cccnc1)C(=O)c1cccc(Cl)c1[C@]1(C)C(=O)N(Cc2ccc(OC)cc2OC)c2ccc(Cl)cc21		inactive
O=C(O)c1ccccc1-n1cc(C(=O)O)c(=O)c2cc(Nc3c(F)cc(F)cc3Cl)c(Cl)cc21		inactive
Cc1cc2c(cc1C(F)(F)F)N(C(=O)Nc1ccc(Oc3cccnc3C)nc1)CC2		inactive
CCCCOC(=O)CC(CC(=O)OCCCC)(OC(C)=O)C(=O)OCCCC		inactive
